Only a selection was taken, and hits are over-represented in it overall.
CBX7 AlphaScr = CBX7 chromodomain binding inhibitors, primary screen, biochemical, AlphaScreen; Chromobox protein homolog 7 (Homo sapiens), O95931; AlphaScreen His6-CBX7 / biotin-H3K27me3 peptide binding; hits give low values; normalised signal (fraction of DMSO) (concentration not given with the values); actives 1.1% (n = 66,000); in the data active = normalised signal below about 0.5
Target sequence (O95931 whole entry, looked up): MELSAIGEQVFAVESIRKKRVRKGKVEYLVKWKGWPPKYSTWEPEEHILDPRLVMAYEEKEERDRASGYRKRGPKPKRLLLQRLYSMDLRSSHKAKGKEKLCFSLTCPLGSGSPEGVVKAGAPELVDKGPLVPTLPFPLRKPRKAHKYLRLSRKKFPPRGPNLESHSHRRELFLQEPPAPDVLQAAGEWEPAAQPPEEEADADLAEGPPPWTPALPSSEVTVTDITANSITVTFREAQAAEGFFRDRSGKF
* hit, by the source's call.

Screening CCOc1ccc(NC(=O)c2sc3ncn(CC(=O)N4CC(C)CC(C)C4)c(=O)c3c2C)cc1 (configuration not stated) returned CBX7 AlphaScr 1.01.
`CCCCN(CCCC)S(=O)(=O)c1ccc(C(=O)Nc2ccccc2-c2nc3ccccc3[nH]2)cc1` gave CBX7 AlphaScr 1.04.
Screening O=C(N1CCN(c2ccccn2)CC1)C1(S(=O)(=O)c2ccc(Cl)cc2)CC1 returned CBX7 AlphaScr 0.979.
For Cc1ccc(-c2nc(C(=O)NC3CCC(C)CC3)c(C)o2)cc1 (configuration not stated) the results were CBX7 AlphaScr 1.01.
O=C(CSc1n[nH]c(-c2ccccc2)n1)Nc1ncccn1 was read as CBX7 AlphaScr 0.838.
`CCN(CC)S(=O)(=O)c1ccc(C(=O)Nc2nnc(C(C)C)s2)cc1` gave CBX7 AlphaScr 1.14.
`COc1ccc(-c2ccc(=O)n(CC(=O)Nc3ccc(OC)c(OC)c3)n2)cc1` gave CBX7 AlphaScr 0.949.
`COCCN(CCOC)S(=O)(=O)c1ccc(C(=O)Nc2nc(-c3ccc(OC)cc3)cs2)cc1` gave CBX7 AlphaScr 1.01.
For COc1ccc(OC)c(CNC(=O)CCCc2cn(C)c3ccccc23)c1 the results were CBX7 AlphaScr 0.458*.
Screening O=C(c1ccc2c(c1)N(Cc1cccc(Cl)c1)C(=O)c1ccccc1S2=O)N1CCCC1 (configuration not stated) returned CBX7 AlphaScr 0.996.
`CCc1cc(-c2n[nH]c(C)c2-c2ccc3c(c2)OCCO3)c(O)cc1O` gave CBX7 AlphaScr 0.685.
`COCc1nnc(NC(=O)c2ccc(S(=O)(=O)N3CCCC(C)C3)cc2)o1` (configuration not stated) gave CBX7 AlphaScr 0.794.
Cc1ccnc(Nc2nc(-c3c(C)nc4cc(C)ccn34)cs2)c1 was read as CBX7 AlphaScr 0.676.
Screening COc1ccc(Nc2cc(C(=O)NCCN(Cc3ccccc3)C(C)C)c3ccccc3n2)cc1OC returned CBX7 AlphaScr 0.541.
Cc1ccc(-c2nnc(Nc3ccc(S(=O)(=O)Nc4nccs4)cc3)c3ccccc23)cc1 was read as CBX7 AlphaScr 0.363*.
`COc1ccccc1-c1nnc(NC(=O)c2ccc(S(=O)(=O)N(C)C)cc2)o1` gave CBX7 AlphaScr 0.036*.
Screening O=C(Nc1nc(-c2ccc(Cl)cc2)cs1)c1cccnc1 returned CBX7 AlphaScr 1.02.
Screening Cn1c(=O)c(=O)n(C)c2cc(S(=O)(=O)Nc3ccccc3Br)ccc21 returned CBX7 AlphaScr 1.24.
`O=C1CN(C(=O)COc2ccccc2)C(c2ccccc2)c2cc(Br)ccc2N1` (configuration not stated) gave CBX7 AlphaScr 0.477*.
COc1ccc(NC(CNS(=O)(=O)c2ccc(Cl)cc2)c2ccccc2)cc1 (configuration not stated) was read as CBX7 AlphaScr 0.536.
COc1cccc(NC(=O)Cc2cn(C)c3ccccc23)c1 was read as CBX7 AlphaScr 1.07.
COc1ccc(Br)cc1CNC(=O)c1cc(=O)[nH]c2ccccc12 was read as CBX7 AlphaScr 1.01.
Screening C=CCc1cc(C)ccc1OCC(O)CN1CCOCC1 (configuration not stated) returned CBX7 AlphaScr 0.815.
CCOCCCNC(=O)c1ccc2c(c1)ncn2C1CCCC1 was read as CBX7 AlphaScr 0.873.
Brc1ccc(-c2noc(CCCc3ccccc3)n2)cc1 was read as CBX7 AlphaScr 1.19.
For COc1ccc(-c2nc(-c3ccccc3)c(-c3ccc(F)cc3)[nH]2)cc1OC the results were CBX7 AlphaScr 0.385*.
For CCCC(=O)NC(c1cccs1)c1cc(Cl)c2cccnc2c1O (configuration not stated) the results were CBX7 AlphaScr 0.27*.
For Cc1nc2ccccc2n1CCOc1ccc(Br)cc1 the results were CBX7 AlphaScr 0.98.
`Cc1onc(-c2ccccc2)c1C(=O)Nc1ccc(OC(C)C)cc1` gave CBX7 AlphaScr 0.998.
CN1CCN(c2nc3ccccc3nc2NS(=O)(=O)c2ccc(Br)cc2)CC1 was read as CBX7 AlphaScr 0.831.
Screening O=C(CNC1CCCCC1)Nc1c2c(nc3c1CCC3)CCCC2 returned CBX7 AlphaScr 0.344*.
`Cc1ccc(C(NC(=O)C(C)C)c2cc(Cl)c3cccnc3c2O)cc1` (configuration not stated) gave CBX7 AlphaScr 0.627.
Screening FC(F)(F)c1cc(-c2ccco2)nc(-n2ccnc2)n1 returned CBX7 AlphaScr 1.
`Cc1cccc(C)c1N1C(=O)C2C(C1=O)C1C=CC2C12CC2` (configuration not stated) gave CBX7 AlphaScr 1.1.
CN(Cc1ccccc1)S(=O)(=O)c1ccc(C(=O)Nc2ccc(-c3nc4ccccc4[nH]3)cc2)cc1 was read as CBX7 AlphaScr 1.03.
`COc1ccc(Br)cc1CNC(=O)CCCc1cn(C)c2ccccc12` gave CBX7 AlphaScr 0.417*.
NC(=O)COc1ccc(Nc2nnc(-c3ccc(Cl)cc3)c3ccccc23)cc1 was read as CBX7 AlphaScr 0.909.
`CCOCCCNC(=O)CN1C(=O)CSc2ccc(S(=O)(=O)N3CCCCC3)cc21` gave CBX7 AlphaScr 1.04.
`CC(=O)N1CCc2cc(S(=O)(=O)NCCCN(C)C)ccc21` gave CBX7 AlphaScr 1.26.
Screening NC(=O)c1ccccc1NC(=O)Nc1ccc(Cl)cc1 returned CBX7 AlphaScr 0.929.
CCOC(=O)c1cnc2ccc(OCC)cc2c1N1CCN(C)CC1 was read as CBX7 AlphaScr 1.17.
For N#Cc1nc(COc2ccc(Cl)cc2)oc1N1CCN(Cc2ccccc2)CC1 the results were CBX7 AlphaScr 0.708.
For CCc1nnc(NC(=O)c2ccc(S(=O)(=O)N(CCOC)CCOC)cc2)o1 the results were CBX7 AlphaScr 0.504.
`Cc1nc2ccc(C(=O)NCCCN(C)C)cc2nc1C` gave CBX7 AlphaScr 0.978.
COc1ccc(NC2c3ccccc3C(=O)N2Cc2ccccc2Cl)cc1 (configuration not stated) was read as CBX7 AlphaScr 0.821.
For Cc1nc2ccc(S(=O)(=O)NC(C(=O)NC3CCCC3)C(C)C)cc2s1 (configuration not stated) the results were CBX7 AlphaScr 1.06.
For CCOc1cc2c(cc1OCC)C1C(C(=O)Nc3ccccc3CC)c3ccccc3C(=O)N1CC2 (configuration not stated) the results were CBX7 AlphaScr 1.01.
For CCOC(=O)N1CCc2c(sc(NCc3cccs3)c2C(=O)Nc2ccc(OC)cc2OC)C1 the results were CBX7 AlphaScr 0.857.
Screening COc1ccccc1CN1C(=O)CN(C2CCCCCC2)C(=O)C1c1ccc(OC(C)C)c(OC)c1 (configuration not stated) returned CBX7 AlphaScr 0.792.
Screening CCOc1ccc(N2C(=O)c3cccnc3C2Nc2ccc(Br)c(C)c2)cc1 (configuration not stated) returned CBX7 AlphaScr 0.164*.
Screening CCc1nc(C)ccc1OCC(=O)NCCCN(C)C returned CBX7 AlphaScr 0.475*.
COc1ccc(-c2nc(-c3ccc(C)cc3)[nH]c2-c2ccc(OC)cc2)cc1 was read as CBX7 AlphaScr 0.698.
`Cc1ccc2[nH]c3c(c2c1)CCCC3NCCCO` (configuration not stated) gave CBX7 AlphaScr 1.01.
For CCOC(=O)C1CCCN(C(=O)Cc2c(C(=O)O)[nH]c3ccc(Cl)cc23)C1 (configuration not stated) the results were CBX7 AlphaScr 1.04.
Screening CC(C)CC(=O)NC(c1ccccc1)c1ccc2cccnc2c1O (configuration not stated) returned CBX7 AlphaScr 0.0438*.
`COc1ccc(-c2nn3cc(-c4ccc(F)cc4)c4c3n2CCCC4)cc1` gave CBX7 AlphaScr 1.02.
Screening O=C(NCCN1CCCCCC1)c1ccc2c(c1)N(Cc1c(F)cccc1Cl)C(=O)CS2 returned CBX7 AlphaScr 1.
CCOc1ccc(C(=O)Nc2ccc(-c3nc4cc(CC)ccc4o3)cc2)cc1 was read as CBX7 AlphaScr 1.49.
`CCOC(=O)c1cnc2c(C)cc(C)cc2c1Nc1ccc(N2CCCCC2)cc1` gave CBX7 AlphaScr 0.284*.
`Cc1cc(C)n2c(Nc3ccccc3C)c(-c3ccccn3)nc2n1` gave CBX7 AlphaScr 1.07.
